Assay results taken from the supplement of paper PMC10849652.
Targets with a hit are over-represented here; the source holds about 8,800 in all. About 0.5% of all pairs of compound and target were hits.

Key:
Experiment in all cases: log2 fold change, soluble protein after heating vs DMSO (PISA); higher = thermal stabilisation; K562 lysate, 10 uM; active = over 0.2 and 3.5 SD of the protein, either way, in both replicates (recomputed)
alvocidib = compound: CN1CC[C@H](c2c(O)cc(O)c3c(=O)cc(-c4ccccc4Cl)oc23)[C@H](O)C1 [alvocidib]
Summary of the method: (§1)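 K562 pellets were dounce-homogenised in PBS pH 7.4 with 1 mM MgCl2, and the crude extract at 1 mg/mL protein was treated with 10 μM compound for 30 min. Aliquots were heated for 3 min across 48°C-58°C, pooled, and brought to 0.5% NP-40 at 4°C; soluble protein was the supernatant after 21,000xg for 90 min. Soluble protein was quantified by TMTpro 16plex LC-MS/MS with channel sums equalised, and reported as log2 fold change in thermal stability against DMSO controls, with values from duplicates.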

Tubastatin A = compound: CN1CCc2c(c3ccccc3n2Cc2ccc(C(=O)NO)cc2)C1 [Tubastatin A]
Summary of the method: as §1

[1] = compound: CNC(=O)C1=CC=CC=C1NC2=NC(=NC=C2Cl)NC3=C(C=C(C=C3)N4CCOCC4)OC
Summary of the method: as §1

defactinib = compound: CNC(=O)c1ccc(Nc2ncc(C(F)(F)F)c(NCc3nccnc3N(C)S(C)(=O)=O)n2)cc1 [defactinib]
Summary of the method: as §1

[2] = compound: CNc1nc(-c2ccc3c(N)n[nH]c3c2)cc(N2C[C@@H](C(=O)NC3CCCCC3)CC[C@H]2C)n1
Summary of the method: as §1

encorafenib = compound: COC(=O)N[C@@H](C)CNc1nccc(-c2cn(C(C)C)nc2-c2cc(Cl)cc(NS(C)(=O)=O)c2F)n1 [encorafenib]
Summary of the method: as §1

[3] = compound: COC(=O)[C@H](CCSC)NC(=O)C1=C(C=C(C=C1)NC[C@H](CS)N)C2=CC=CC=C2
Summary of the method: as §1

alisertib = compound: COc1cc(Nc2ncc3c(n2)-c2ccc(Cl)cc2C(c2c(F)cccc2OC)=NC3)ccc1C(=O)O [alisertib]
Summary of the method: as §1

[4] = compound: COc1cc2nc(-c3cc(F)ccc3O)nc(N[C@@H]3CNC[C@H]3C(C)(C)O)c2cc1OC
Summary of the method: as §1

gefitinib = compound: COc1cc2ncnc(Nc3ccc(F)c(Cl)c3)c2cc1OCCCN1CCOCC1 [gefitinib]
Summary of the method: as §1

lapatinib = compound: CS(=O)(=O)CCNCc1ccc(-c2ccc3ncnc(Nc4ccc(OCc5cccc(F)c5)c(Cl)c4)c3c2)o1 [lapatinib]
Summary of the method: as §1

pictilisib = compound: CS(=O)(=O)N1CCN(Cc2cc3nc(-c4cccc5[nH]ncc45)nc(N4CCOCC4)c3s2)CC1 [pictilisib]
Summary of the method: as §1

crizotinib = compound: C[C@@H](Oc1cc(-c2cnn(C3CCNCC3)c2)cnc1N)c1c(Cl)ccc(F)c1Cl [crizotinib]
Summary of the method: as §1

[5] = compound: C[C@H](C1=CC=C(C=C1)C(=O)NC2=C3C=CNC3=NC=C2)N
Summary of the method: as §1

duvelisib = compound: C[C@H](Nc1ncnc2nc[nH]c12)c1cc2cccc(Cl)c2c(=O)n1-c1ccccc1 [duvelisib]
Summary of the method: as §1

gandotinib = compound: Cc1cc(Nc2cc(CN3CCOCC3)c3nc(C)c(Cc4ccc(Cl)cc4F)n3n2)n[nH]1 [gandotinib]
Summary of the method: as §1

tozasertib = compound: Cc1cc(Nc2cc(N3CCN(C)CC3)nc(Sc3ccc(NC(=O)C4CC4)cc3)n2)n[nH]1 [tozasertib]
Summary of the method: as §1

doramapimod = compound: Cc1ccc(-n2nc(C(C)(C)C)cc2NC(=O)Nc2ccc(OCCN3CCOCC3)c3ccccc23)cc1 [doramapimod]
Summary of the method: as §1

bafetinib = compound: Cc1ccc(NC(=O)c2ccc(CN3CC[C@H](N(C)C)C3)c(C(F)(F)F)c2)cc1Nc1nccc(-c2cncnc2)n1 [bafetinib]
Summary of the method: as §1

[6] = compound: Cc1cccc(CC(=O)N2CCc3c2ccc(-c2cn(C)c4ncnc(N)c24)c3F)n1
Summary of the method: as §1

Measured: log2 fold change

TUBB2A (UniProt Q13885)
inactive: alvocidib -0.007 | Tubastatin A -0.062 | [1] -0.021 | defactinib 0.006 | [2] -0.008 | encorafenib 0.01 | [3] 0.071 | alisertib -0.005 | [4] -0.001 | gefitinib -0.006 | lapatinib 0.009 | pictilisib 0.011 | crizotinib -0.049 | [5] -0.016 | duvelisib -0.012 | gandotinib 0.028 | tozasertib -0.011 | doramapimod 0.004 | bafetinib 0.026 | [6] -0.005

TRIP12 isoform 2 (UniProt Q14669)
inactive: alvocidib 0.018 | Tubastatin A -0.035 | [1] 0.002 | defactinib 0.045 | [2] -0.17 | encorafenib 0.049 | [3] -0.018 | alisertib 0.019 | [4] -0.122 | gefitinib 0.005 | lapatinib -0.109 | pictilisib 0.016 | crizotinib -0.029 | [5] -0.012 | duvelisib 0.05 | gandotinib -0.042 | tozasertib 0.024 | doramapimod -0.006 | bafetinib -0.06 | [6] 0.06

TSFM (UniProt P43897)
inactive: alvocidib 0.036 | Tubastatin A -0.088 | [1] 0.017 | defactinib 0.015 | [2] 0.01 | encorafenib -0.017 | [3] 0.13 | alisertib -0.021 | [4] 0.017 | gefitinib 0.018 | lapatinib 0.003 | pictilisib -0.007 | crizotinib -0.056 | [5] 0.012 | duvelisib 0.025 | gandotinib -0.122 | tozasertib 0.047 | doramapimod 0.06 | bafetinib -0.026 | [6] -0.034

UBE2H (UniProt P62256)
UniProt P62256, sequence (P62256 whole entry, looked up): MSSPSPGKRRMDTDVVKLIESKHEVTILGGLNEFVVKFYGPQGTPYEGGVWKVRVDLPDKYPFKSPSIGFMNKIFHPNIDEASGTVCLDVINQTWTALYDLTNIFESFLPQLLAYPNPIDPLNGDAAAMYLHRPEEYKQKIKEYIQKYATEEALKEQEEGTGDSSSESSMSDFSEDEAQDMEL
inactive: alvocidib 0.11 | Tubastatin A 0.076 | [1] -0.03 | defactinib 0.025 | [2] -0.061 | encorafenib 0.001 | [3] -0.01 | alisertib 0.004 | [4] -0.029 | gefitinib 0.044 | lapatinib 0.002 | pictilisib -0.022 | crizotinib 0.011 | [5] 0.174 | duvelisib 0.016 | gandotinib -0.172 | tozasertib 0.024 | doramapimod 0.003 | bafetinib 0.009 | [6] -0.188

TUBGCP2 isoform 4 (UniProt Q9BSJ2)
inactive: alvocidib -0.007 | Tubastatin A -0.008 | [1] 0.053 | defactinib 0.032 | [2] 0.003 | encorafenib 0.045 | [3] -0.026 | alisertib 0.021 | [4] 0.017 | gefitinib -0.018 | lapatinib -0.008 | pictilisib -0.029 | crizotinib -0.119 | [5] 0.08 | duvelisib -0.001 | gandotinib -0.087 | tozasertib 0.002 | doramapimod 0.033 | bafetinib 0.002 | [6] 0.009

TPM4 (UniProt P67936)
UniProt P67936, sequence (P67936 whole entry, looked up): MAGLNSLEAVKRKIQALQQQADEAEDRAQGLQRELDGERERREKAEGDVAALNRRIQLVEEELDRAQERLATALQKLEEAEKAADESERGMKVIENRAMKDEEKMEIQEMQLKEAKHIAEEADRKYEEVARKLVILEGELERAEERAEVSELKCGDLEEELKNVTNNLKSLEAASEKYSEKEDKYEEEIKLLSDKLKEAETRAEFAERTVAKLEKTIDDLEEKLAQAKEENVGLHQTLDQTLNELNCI
inactive: alvocidib -0.016 | Tubastatin A 0.074 | [1] -0.021 | defactinib 0.019 | [2] 0.022 | encorafenib 0.028 | [3] -0.028 | alisertib -0.105 | [4] 0.012 | gefitinib 0.033 | lapatinib -0.002 | pictilisib -0.043 | crizotinib 0.003 | [5] -0.001 | duvelisib -0.021 | gandotinib 0.039 | tozasertib -0.098 | doramapimod -0.029 | bafetinib -0.055 | [6] -0.018

TFIP11 (UniProt Q9UBB9)
UniProt Q9UBB9, sequence (Q9UBB9 whole entry, looked up): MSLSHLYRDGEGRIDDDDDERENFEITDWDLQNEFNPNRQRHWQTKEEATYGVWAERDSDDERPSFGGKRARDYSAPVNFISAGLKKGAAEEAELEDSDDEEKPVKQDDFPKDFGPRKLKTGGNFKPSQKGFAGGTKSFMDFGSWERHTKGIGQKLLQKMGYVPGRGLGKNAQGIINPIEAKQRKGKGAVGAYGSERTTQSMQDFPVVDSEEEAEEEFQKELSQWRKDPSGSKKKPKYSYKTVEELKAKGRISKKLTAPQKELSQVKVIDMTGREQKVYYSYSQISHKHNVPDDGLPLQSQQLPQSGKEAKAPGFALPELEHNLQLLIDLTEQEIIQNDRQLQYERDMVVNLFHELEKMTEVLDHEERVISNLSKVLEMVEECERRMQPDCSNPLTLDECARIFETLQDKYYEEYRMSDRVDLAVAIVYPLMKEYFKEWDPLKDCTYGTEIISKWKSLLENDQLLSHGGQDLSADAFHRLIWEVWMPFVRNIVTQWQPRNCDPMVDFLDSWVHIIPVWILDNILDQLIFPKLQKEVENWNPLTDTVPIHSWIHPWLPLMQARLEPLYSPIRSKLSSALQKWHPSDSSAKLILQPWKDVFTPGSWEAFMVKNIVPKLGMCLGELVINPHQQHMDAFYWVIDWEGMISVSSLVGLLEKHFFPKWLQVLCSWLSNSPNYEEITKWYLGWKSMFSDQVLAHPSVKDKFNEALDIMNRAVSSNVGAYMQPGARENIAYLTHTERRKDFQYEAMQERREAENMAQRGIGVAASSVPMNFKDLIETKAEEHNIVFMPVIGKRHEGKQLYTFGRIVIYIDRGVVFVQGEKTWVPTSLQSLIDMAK
active: [3] 0.381
inactive: alvocidib -0.013 | Tubastatin A -0.135 | [1] 0.024 | defactinib 0.061 | [2] -0.023 | encorafenib 0.042 | alisertib 0.062 | [4] 0.013 | gefitinib -0.041 | lapatinib -0.032 | pictilisib 0.061 | crizotinib -0.085 | [5] -0.031 | duvelisib -0.053 | gandotinib -0.097 | tozasertib 0.051 | doramapimod 0.043 | bafetinib -0.114 | [6] 0.06

TUBA4A (UniProt P68366)
UniProt P68366, sequence (P68366 whole entry, looked up): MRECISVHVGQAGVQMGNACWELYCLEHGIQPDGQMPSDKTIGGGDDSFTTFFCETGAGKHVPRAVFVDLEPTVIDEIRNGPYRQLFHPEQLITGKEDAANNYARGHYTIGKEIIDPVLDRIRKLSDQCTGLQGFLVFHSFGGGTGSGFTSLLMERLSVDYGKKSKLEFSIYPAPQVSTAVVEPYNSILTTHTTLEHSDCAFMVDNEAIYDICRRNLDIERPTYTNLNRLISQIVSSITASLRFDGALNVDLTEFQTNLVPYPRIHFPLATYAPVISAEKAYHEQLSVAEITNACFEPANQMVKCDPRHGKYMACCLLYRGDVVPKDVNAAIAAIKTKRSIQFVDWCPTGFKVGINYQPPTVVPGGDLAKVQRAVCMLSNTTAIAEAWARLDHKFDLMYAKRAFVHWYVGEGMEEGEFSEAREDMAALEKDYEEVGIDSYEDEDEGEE
inactive: alvocidib 0.003 | Tubastatin A -0.068 | [1] 0.049 | defactinib 0.014 | [2] -0.001 | encorafenib -0.039 | [3] 0.125 | alisertib 0.027 | [4] 0.032 | gefitinib 0.007 | lapatinib -0.02 | pictilisib 0.012 | crizotinib -0.048 | [5] -0.066 | duvelisib 0.034 | gandotinib 0.121 | tozasertib 0.011 | doramapimod 0.045 | bafetinib -0.028 | [6] 0.035

TMEM199 (UniProt Q8N511)
UniProt Q8N511, sequence (Q8N511 whole entry, looked up): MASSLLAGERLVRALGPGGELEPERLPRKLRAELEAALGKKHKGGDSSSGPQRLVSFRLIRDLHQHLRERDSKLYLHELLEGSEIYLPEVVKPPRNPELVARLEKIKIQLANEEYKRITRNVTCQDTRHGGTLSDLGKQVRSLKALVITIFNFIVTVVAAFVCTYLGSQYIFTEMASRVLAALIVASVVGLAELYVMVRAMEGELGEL
inactive: alvocidib -0.032 | Tubastatin A 0.097 | [1] -0.035 | defactinib -0.023 | [2] -0.001 | encorafenib -0.011 | [3] -0.093 | alisertib 0 | [4] -0.007 | gefitinib 0.001 | lapatinib -0.034 | pictilisib -0.035 | crizotinib 0.062 | [5] -0.053 | duvelisib 0.051 | gandotinib 0.016 | tozasertib 0.074 | doramapimod -0.068 | bafetinib -0.016 | [6] 0.099

TBC1D2B (UniProt Q9UPU7)
inactive: alvocidib -0.023 | Tubastatin A -0.157 | [1] 0.038 | defactinib 0.04 | [2] -0.047 | encorafenib 0.03 | [3] 0.063 | alisertib 0.011 | [4] 0.103 | gefitinib -0.001 | lapatinib 0.076 | pictilisib 0.006 | crizotinib 0.041 | [5] 0.007 | duvelisib 0.027 | gandotinib -0.096 | tozasertib -0.005 | doramapimod 0.007 | bafetinib -0.057 | [6] 0.052

UCHL5 isoform 3 (UniProt Q9Y5K5)
UniProt Q9Y5K5, sequence (Q9Y5K5 whole entry, looked up): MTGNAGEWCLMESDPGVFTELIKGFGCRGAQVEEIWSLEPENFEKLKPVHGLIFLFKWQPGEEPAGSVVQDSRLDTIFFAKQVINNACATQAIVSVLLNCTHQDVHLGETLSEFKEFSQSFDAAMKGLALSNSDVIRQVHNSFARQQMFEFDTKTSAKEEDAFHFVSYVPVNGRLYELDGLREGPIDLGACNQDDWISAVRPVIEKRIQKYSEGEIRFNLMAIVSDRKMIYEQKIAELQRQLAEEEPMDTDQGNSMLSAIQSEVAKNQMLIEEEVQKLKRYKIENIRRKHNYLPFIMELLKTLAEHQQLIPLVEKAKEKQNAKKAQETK
inactive: alvocidib -0.009 | Tubastatin A -0.063 | [1] 0.008 | defactinib -0.024 | [2] -0.011 | encorafenib -0.004 | [3] 0.088 | alisertib -0.026 | [4] -0.012 | gefitinib -0.014 | lapatinib 0.042 | pictilisib -0.029 | crizotinib 0.022 | [5] 0.121 | duvelisib -0.01 | gandotinib -0.044 | tozasertib -0.007 | doramapimod -0.015 | bafetinib -0.019 | [6] -0.02

UBE3C (UniProt Q15386)
inactive: alvocidib 0 | Tubastatin A -0.084 | [1] 0.023 | defactinib 0.033 | [2] 0.024 | encorafenib 0.076 | [3] -0.145 | alisertib 0.022 | [4] 0 | gefitinib -0.026 | lapatinib -0.004 | pictilisib -0.029 | crizotinib -0.055 | [5] -0.039 | duvelisib 0.007 | gandotinib -0.075 | tozasertib 0 | doramapimod 0.038 | bafetinib -0.036 | [6] 0.021

THADA (UniProt Q6YHU6)
UniProt Q6YHU6, sequence (Q6YHU6 whole entry, looked up): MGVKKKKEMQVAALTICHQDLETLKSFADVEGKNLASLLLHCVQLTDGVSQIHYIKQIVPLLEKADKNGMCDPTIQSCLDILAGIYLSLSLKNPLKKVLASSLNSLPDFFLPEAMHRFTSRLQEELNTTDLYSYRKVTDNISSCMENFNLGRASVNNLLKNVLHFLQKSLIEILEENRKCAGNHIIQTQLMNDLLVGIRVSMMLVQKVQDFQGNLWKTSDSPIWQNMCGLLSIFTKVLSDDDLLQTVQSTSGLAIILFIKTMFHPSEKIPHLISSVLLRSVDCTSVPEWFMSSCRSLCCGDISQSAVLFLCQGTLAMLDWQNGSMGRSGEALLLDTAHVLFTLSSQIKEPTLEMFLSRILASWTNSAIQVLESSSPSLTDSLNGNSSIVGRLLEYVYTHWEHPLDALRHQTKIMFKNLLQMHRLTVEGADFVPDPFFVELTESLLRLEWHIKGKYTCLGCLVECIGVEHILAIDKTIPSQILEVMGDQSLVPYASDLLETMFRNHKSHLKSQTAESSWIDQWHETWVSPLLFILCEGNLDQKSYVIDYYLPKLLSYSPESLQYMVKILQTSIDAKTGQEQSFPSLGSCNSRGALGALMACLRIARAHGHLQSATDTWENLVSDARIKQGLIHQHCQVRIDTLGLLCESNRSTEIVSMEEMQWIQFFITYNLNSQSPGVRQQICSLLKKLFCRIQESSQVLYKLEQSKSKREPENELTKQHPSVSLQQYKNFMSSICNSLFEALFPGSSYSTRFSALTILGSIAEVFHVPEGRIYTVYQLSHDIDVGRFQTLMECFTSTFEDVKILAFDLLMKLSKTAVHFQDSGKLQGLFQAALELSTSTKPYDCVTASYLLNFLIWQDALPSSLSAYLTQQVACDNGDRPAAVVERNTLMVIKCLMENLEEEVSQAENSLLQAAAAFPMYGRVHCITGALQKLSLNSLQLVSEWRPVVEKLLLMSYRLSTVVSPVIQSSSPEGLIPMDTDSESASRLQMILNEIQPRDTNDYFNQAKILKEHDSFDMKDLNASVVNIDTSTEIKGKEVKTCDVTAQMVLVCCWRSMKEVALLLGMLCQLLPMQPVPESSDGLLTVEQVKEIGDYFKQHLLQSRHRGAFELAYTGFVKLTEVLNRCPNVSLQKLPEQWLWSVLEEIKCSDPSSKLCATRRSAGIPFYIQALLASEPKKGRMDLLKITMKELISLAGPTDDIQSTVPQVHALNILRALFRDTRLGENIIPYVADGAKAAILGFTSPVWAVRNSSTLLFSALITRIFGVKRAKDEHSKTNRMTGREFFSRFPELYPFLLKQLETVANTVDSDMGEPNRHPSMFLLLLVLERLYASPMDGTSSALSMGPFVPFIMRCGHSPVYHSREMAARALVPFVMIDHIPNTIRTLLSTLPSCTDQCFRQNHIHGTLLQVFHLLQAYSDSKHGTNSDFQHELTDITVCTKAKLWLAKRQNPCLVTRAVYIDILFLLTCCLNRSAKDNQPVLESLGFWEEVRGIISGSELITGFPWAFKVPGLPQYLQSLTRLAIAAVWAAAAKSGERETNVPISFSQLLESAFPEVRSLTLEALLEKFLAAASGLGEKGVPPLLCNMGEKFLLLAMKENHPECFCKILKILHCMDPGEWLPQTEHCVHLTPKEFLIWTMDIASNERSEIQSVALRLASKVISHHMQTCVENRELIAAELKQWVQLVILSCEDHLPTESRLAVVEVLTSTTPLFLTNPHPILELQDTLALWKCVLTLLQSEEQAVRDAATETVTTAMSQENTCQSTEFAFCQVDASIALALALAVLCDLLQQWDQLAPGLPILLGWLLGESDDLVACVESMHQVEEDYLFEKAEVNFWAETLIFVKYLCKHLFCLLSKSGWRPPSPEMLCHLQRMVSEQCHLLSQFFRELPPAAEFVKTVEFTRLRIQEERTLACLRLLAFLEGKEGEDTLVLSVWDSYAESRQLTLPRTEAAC
inactive: alvocidib -0.002 | Tubastatin A -0.165 | [1] 0.008 | defactinib 0.014 | [2] -0.013 | encorafenib 0.022 | [3] 0.031 | alisertib 0.01 | [4] 0.012 | gefitinib 0.001 | lapatinib -0.042 | pictilisib -0.06 | crizotinib -0.073 | [5] -0.041 | duvelisib -0.02 | gandotinib -0.064 | tozasertib -0.003 | doramapimod -0.002 | bafetinib -0.041 | [6] 0.086

TMPO (UniProt P42167)
inactive: alvocidib -0.007 | Tubastatin A 0.018 | [1] -0.034 | defactinib -0.015 | [2] 0.029 | encorafenib 0.035 | [3] -0.163 | alisertib -0.026 | [4] -0.025 | gefitinib 0.027 | lapatinib 0.053 | pictilisib 0.029 | crizotinib 0.059 | [5] 0.047 | duvelisib -0.039 | gandotinib -0.033 | tozasertib 0.035 | doramapimod -0.037 | bafetinib 0.005 | [6] -0.04

TRIM3 (UniProt O75382)
UniProt O75382, sequence (O75382 whole entry, looked up): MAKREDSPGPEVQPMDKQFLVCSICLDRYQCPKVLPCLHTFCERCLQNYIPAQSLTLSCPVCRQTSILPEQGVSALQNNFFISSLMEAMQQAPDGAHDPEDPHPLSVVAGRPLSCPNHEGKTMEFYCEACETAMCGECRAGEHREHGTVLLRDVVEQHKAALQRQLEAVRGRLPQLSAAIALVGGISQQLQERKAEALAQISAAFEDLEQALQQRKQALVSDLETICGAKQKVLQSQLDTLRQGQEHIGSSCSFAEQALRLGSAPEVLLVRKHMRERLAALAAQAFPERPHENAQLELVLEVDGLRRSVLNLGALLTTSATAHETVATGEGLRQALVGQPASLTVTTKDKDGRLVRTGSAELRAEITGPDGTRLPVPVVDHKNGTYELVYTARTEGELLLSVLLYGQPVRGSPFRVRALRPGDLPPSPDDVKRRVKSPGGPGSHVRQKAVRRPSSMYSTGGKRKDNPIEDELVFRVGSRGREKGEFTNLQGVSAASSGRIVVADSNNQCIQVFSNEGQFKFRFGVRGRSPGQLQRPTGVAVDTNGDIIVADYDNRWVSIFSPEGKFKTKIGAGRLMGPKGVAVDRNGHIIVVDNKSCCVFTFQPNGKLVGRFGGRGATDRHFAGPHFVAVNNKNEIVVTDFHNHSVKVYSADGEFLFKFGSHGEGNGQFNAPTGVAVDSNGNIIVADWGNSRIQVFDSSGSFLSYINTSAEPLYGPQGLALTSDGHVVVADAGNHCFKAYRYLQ
inactive: [1] 0.06 | defactinib -0.095 | encorafenib 0.034 | [3] 0.041 | [4] 0.069 | lapatinib 0.009 | tozasertib -0.056
